Measured values reported in PubChem BioAssay (NCI).
This is part of a sample that, as a whole, favours compounds with a hit. Of some 83,000 tested, about 20% had one in any assay.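 Step 1: grow cells in 96-well plates. Step 2: add test compound at a single concentration. Step 3: incubate 48 h. Step 4: record percent growth.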 Calls of active or inactive are those of the source.

Test system: HS 578T breast
Assay: NCI-60 one-dose screen, 48 h (100 = growth as untreated, 0 = no growth, -100 = all killed)
Details: 10 µM unless noted
Procedure: Growth inhibition of the HS 578T human tumor cell line is measured as a screen for anti-cancer activity. Cells are grown in 96 well plates and exposed to the test compound for 48 hours. Compounds are tested at a single concentration, which is 10^-5 M for most compounds. The reported endpoint is percent growth (GI% or GIPRCNT), where numbers from 0 - 100% represent growth inhibition, and numbers from -100% - 0 represent cell death. For example, a value of 40 represents 60% growth inhibition. A value of 0 means no net growth occurred over the course of the experiment. A value of -40 indicates 40% of cells at the beginning of the experiment died by the end of the experiment. A value of -100 means all cells are dead at the end of the experiment.
NCI-60 Human Tumor Cell Lines Screen was performed using the standard one-dose NCI protocol, which is described in more detail at https://dtp.cancer.gov/discovery_development/nci-60/default.htm.
Compounds with GIPRCNT values below 10 were considered active. Activity score was based on GIPRCNT using the following formula: […]
Score is 0 for GIPRCNT values of 100 or above, 50 for GIPRCNT values of 0, and 100 for GIPRCNT values of -100.

Structure (SMILES)	growth
CC(CO)NC1CCCCC1 (stereo not given)	115% (inactive)
CCCCCN(CCCCC)CC(O)c1cc(Cl)ccc1OC (stereo not given)	50.1% (inactive)
CC[C@H](C)[C@H](NC(=O)[C@H]1CCCCN1C)C(=O)N(C)[C@H](C[C@@H](O)c1nc(C(=O)N[C@@H](Cc2ccccc2)C[C@H](C)C(=O)O)cs1)C(C)C	75.7% (inactive)
COc1ccc(Nc2ccnc3cc(Cl)ccc23)cc1CN(CCCl)CCCl	-27.6% (active)
CC1(C)[C@H](O)[C@H](F)C[C@@]2(C)Oc3ccc(C(=O)Nc4ccc5c(c4)NC(=O)C54CCN(CCCCC#N)CC4)cc3C[C@H]12	-13.3% (active)
Cc1ccc(C(=O)NCCCOc2ccc(N3C(N)=NC(N)=NC3(C)C)cc2Cl)cc1S(=O)(=O)F	109% (inactive)
O=C(CCCC1CCCCC1)OCC(Cl)(Cl)Cl	103% (inactive)
O=C1CNC(c2ccccc2)c2cc(Cl)ccc2N1 (stereo not given)	109% (inactive)
Cn1cc(-c2csc(-c3cn(CCCCN4CCCCC4)c4ccccc34)n2)c2cccnc21	61% (inactive)
O=[N+]([O-])CC(c1ccccc1Cl)c1c(-c2ccccc2)[nH]c2ccccc12 (stereo not given)	41.2% (inactive)
CC12CC=CCC1CCC1C2CCC2(C)C(c3ccc(=O)oc3)CCC12O (stereo not given)	-18.5% (active)
C[N+]12CN3CN(CN(C3)C1)C2	98% (inactive)
CC(C)(C)C(=O)OCOP(=O)(OCOC(=O)C(C)(C)C)C1CCCN(O)C1=O (stereo not given)	-8.85% (active)
CC(=O)Nc1nc2c(s1)CC[C@@]1(C)C2=CC[C@H]2[C@@H]3CC[C@H](O)[C@@]3(C)CC[C@@H]21	60.5% (inactive)
N#C[S-].[Au+].c1ccc(CN2[CH-]N(Cc3ccccc3)C(c3ccccc3)=C2c2ccccc2)cc1	36.3% (inactive)
O=C(O)c1ccc([S-])cc1.[Au+].c1ccc(CN2[CH-]N(Cc3ccccc3)C(c3ccccc3)=C2c2ccccc2)cc1	23.2% (inactive)
O=[N+]([O-])c1cc([N+](=O)[O-])c(Cl)cc1Cl	-27.6% (active)
O=C(NCCN1CC1)C(=O)NCCN1CC1	107% (inactive)
COC1CC2c3ccccc3C1C(C)=[N+]2C (stereo not given)	105% (inactive)
COC(=O)C12CC(NC(=O)c3csc([C@@H](C[C@H](C(C)C)N(C)C(=O)[C@@H](NC(=O)[C@H]4CCCCN4C)C4CC4)OC(C)=O)n3)(C1)C2	33.1% (inactive)

Structure (SMILES)	growth
CC(=O)O[C@H](C[C@H](C(C)C)N(C)C(=O)[C@@H](NC(=O)[C@H]1CCCCN1C)C(C)C)c1nc(C(=O)N[C@@H](Cc2ccccc2)C[C@H](C)C(=O)O)c(C(C)C)s1	17% (inactive)
Nc1cc2nc3ccccc3nc2cc1N	76.8% (inactive)
Cc1ccccc1NC(=NCCCN1CC1)Nc1ccccc1C	97.4% (inactive)
c1cc2c(c3c1CCNC3)OCO2	112% (inactive)
O=[As](O)(O)c1ccccc1[As](=O)(O)O	114% (inactive)
Fc1ccc(N2COOC3(OOC2)C2CC4CC(C2)CC3C4)cc1	109% (inactive)
O=C(CC1(O)C(=O)Nc2ccccc21)c1ccc(C(=O)NCC2CCC3(CC2)OOC2(CCCCC2)OO3)cc1 (stereo not given)	91.9% (inactive)
COC(=O)[C@@H](C)C[C@H](Cc1ccccc1)NC(=O)c1csc([C@@H](C[C@H](C(C)C)N(C)C(=O)[C@@H](NC(=O)[C@H]2CCCN2C)C2CC2)OC(C)=O)n1	3.36% (active)
N/C(=N\N=C\c1ccc(-c2ccccc2)cc1)N[N+](=O)[O-]	44.3% (inactive)
COC(=O)[C@@H](C)C[C@H](Cc1ccccc1)NC(=O)c1csc([C@@H](C[C@H](C(C)C)N(C)C(=O)[C@@H](NC(=O)[C@H]2CCCCN2C)C2CC2)OC(C)=O)n1	35.7% (inactive)
O=C1C2C(C(=O)[N]1[Hg][c]1cccs1)C1(Cl)C(Cl)=C(Cl)C2(Cl)C1(Cl)Cl (stereo not given)	42% (inactive)
Clc1cccc(Cl)c1Cl	102% (inactive)
COC1=CC(=O)O[C@@H](/C=C/c2ccc3c(c2)OCO3)C1	95.1% (inactive)
CC[C@@H]1[C@@H](C)O[C@@](O)([C@@H](C)[C@H](O)[C@H](C)[C@H]2OC(=O)/C=C/C=C/[C@H](C)[C@@H]([C@@H](C)[C@@H](O)[C@H](C)[C@@]3(O)C[C@@H](O[C@H]4C[C@@H](O)[C@H](O)C(C)O4)[C@H](CC)[C@@H](C)O3)OC(=O)/C=C/C=C/[C@@H]2C)C[C@H]1O[C@@H]1C[C@@H](O)[C@H](O)C(C)O1 (stereo not given in full)	-51.5% (active)
CCOC(=O)C(Cc1ccc(N(CCCl)CCCl)cc1)NC(=O)C(CC(C)C)NC(C)=O (stereo not given)	108% (inactive)
C[C@@H]1O[C@@H](O[C@H]2C[C@@H](O)[C@]3(CO)C4C(CC[C@]3(O)C2)[C@@]2(O)CC[C@H](C3=CC(=O)OC3)[C@@]2(C)C[C@H]4O)[C@H](O)[C@H](O)[C@H]1O (stereo not given in full)	22.3% (inactive)
CC1(C)C(C(=O)c2cn(CCCCF)c3ccccc23)C1(C)C	88.5% (inactive)
COc1ccc2c(c1)c(-c1nc(-c3cn(C)c4ncccc34)cs1)cn2CCCCN1CCCCC1	58.3% (inactive)
CC(C)=CCc1c(O)c(C(=O)CC(C)C)c(O)c2c(-c3ccccc3)cc(=O)oc12	47% (inactive)
c1cnc2[nH]cc(-c3csc(-c4cn(CCCCN5CCCCC5)c5ccccc45)n3)c2c1	84.3% (inactive)
